# Laboratory results reported in the supplement of paper PMC8728848.
# The full list was thinned out, with the strongest signals kept by preference.
# B1: OrfX (Escherichia coli), Q9X4B6_ECOLX (protein)
# chain: MIKIARIAVTLGLLSSLGAQAYAAGLVVNDNDLRNDLAWLSDRGVIHLSLSTWPLSQEEIARALKKAKPSYSSEQVVLARINQRLSALKADFRVTGYTSTDQPGTPQGFGQTQPADNSLGLAFNNSGEWWDVHLQGNVEGGERISNGSRFNANGAYGAVKFWNQWLSFGQVPQWWGPGYEGSLIRGDAMRPMTGFLMQRAEQAAPETWWLRWVGPWQYQISASQMNQYTAVPHAKIIGGRFTFTPFQSLELGASRIMQWGGEGRPQSFSSFWDGFTGHDNTGTDNEPGNQLAGFDFKFKLEPTLGWPVSFYGQMVGEDESGYLPSANMFLGGVEGHHGWGKDTVNWYVEAHDTRTNMSRTNYSYTHHIYKDGYYQQGYPLGDAMGGDGQLIAGKVELITEDNQRWSTRLVYAKVNPENQSINKAFPHADTLKGLQLGWSGDVYQSVRLNTSLWYTNANNSDSDDVGASAGIEIPFSL
# Columns and labels:
# Test in all cases: glycan array binding signal (z-score within array); higher = stronger binding
# Conditions in all cases: glycan notation: IUPAC condensed, linker removed
# [1] = biological target: Fuc(a1-2)Gal(b1-4)GlcNAc(b1-3)Gal(b1-4)GlcNAc
# Method in brief: (§1)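 Negative Z-scores can be read as non-binding. The Z-score is calculated within each array and then averaged across arrays of one protein sequence at different concentrations or buffers and across linkers. Arrays, 3228 in all, were curated from the Consortium for Functional Glycomics database and kept only where the protein sequence was available.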
# [2] = biological target: Fuc(a1-2)Gal(b1-4)GlcNAc(b1-3)[Fuc(a1-2)Gal(b1-4)GlcNAc(b1-6)]GalNAc
# Method in brief: as §1
# [3] = biological target: Fuc(a1-2)Gal(b1-4)[Fuc(a1-3)]GlcNAc(b1-2)Man(a1-3)[Fuc(a1-2)Gal(b1-4)[Fuc(a1-3)]GlcNAc(b1-2)Man(a1-6)]Man(b1-4)GlcNAc(b1-4)GlcNAc
# Method in brief: as §1
# [4] = biological target: Fuc(a1-2)Gal(b1-4)[Fuc(a1-3)]GlcNAc(b1-2)[Fuc(a1-2)Gal(b1-4)[Fuc(a1-3)]GlcNAc(b1-4)]Man(a1-3)[Fuc(a1-2)Gal(b1-4)[Fuc(a1-3)]GlcNAc(b1-2)Man(a1-6)]Man(b1-4)GlcNAc(b1-4)GlcNAc
# Method in brief: as §1
# [5] = biological target: Fuc(a1-2)Gal(b1-4)[Fuc(a1-3)]GlcNAc(b1-3)Gal(b1-4)[Fuc(a1-3)]GlcNAc(b1-3)Gal(b1-4)[Fuc(a1-3)]GlcNAc
# Method in brief: as §1
# [6] = biological target: Fuc(a1-2)Gal(b1-4)[Fuc(a1-3)]GlcNAc(b1-3)GalNAc
# Method in brief: as §1
# [7] = biological target: Fuc(a1-2)[Gal(a1-3)]Gal(b1-4)[Fuc(a1-3)]Glc
# Method in brief: as §1
# [8] = biological target: Fuc(a1-2)[Gal(a1-4)]Gal(b1-4)GlcNAc
# Method in brief: as §1
# [9] = biological target: Fuc(a1-2)[GalNAc(a1-3)]Gal
# Method in brief: as §1
# [10] = biological target: Fuc(a1-2)[GalNAc(a1-3)]Gal(b1-4)Glc
# Method in brief: as §1
# [11] = biological target: Fuc(a1-2)[GalNAc(a1-3)]Gal(b1-4)[Fuc(a1-3)]GlcNAc
# Method in brief: as §1
# [12] = biological target: Fuc(a1-3)[Gal3S(b1-4)]GlcNAc6S
# Method in brief: as §1
# Gal(a1-3)Gal(b1-4)Glc = biological target: Gal(a1-3)Gal(b1-4)Glc
# Method in brief: as §1
# [13] = biological target: Gal(a1-4)Gal(b1-4)GlcNAc(b1-3)Gal(b1-4)Glc
# Method in brief: as §1
# [14] = biological target: Gal(b1-3)GalNAc(a1-3)[Fuc(a1-2)]Gal(b1-4)Glc
# Method in brief: as §1
# [15] = biological target: Gal(b1-3)GlcNAc(b1-2)Man(a1-3)[GlcNAc(b1-4)][Gal(b1-3)GlcNAc(b1-2)Man(a1-6)]Man(b1-4)GlcNAc(b1-4)GlcNAc
# Method in brief: as §1
# [16] = biological target: Gal(b1-4)GalNAc(b1-3)[Fuc(a1-2)]Gal(b1-4)GlcNAc
# Method in brief: as §1
# [17] = biological target: Gal(b1-4)GlcNAc(b1-2)Man(a1-3)Man(b1-4)GlcNAc(b1-4)GlcNAc
# Method in brief: as §1
# Gal(b1-4)GlcNAc6P = biological target: Gal(b1-4)GlcNAc6P
# Method in brief: as §1
# Gal(b1-6)Gal = biological target: Gal(b1-6)Gal
# Method in brief: as §1
# Gal3S(b1-4)Glc = biological target: Gal3S(b1-4)Glc
# Method in brief: as §1
# [18] = biological target: Gal3S(b1-4)[Fuc(a1-3)]Glc6S
# Method in brief: as §1
# Gal6S(b1-4)GlcNAc6S = biological target: Gal6S(b1-4)GlcNAc6S
# Method in brief: as §1
# GalNAc(b1-4)Gal(b1-4)Glc = biological target: GalNAc(b1-4)Gal(b1-4)Glc
# Method in brief: as §1
# GalNAc6S(b1-4)GlcNAc = biological target: GalNAc6S(b1-4)GlcNAc
# Method in brief: as §1
# [19] = biological target: GlcNAc(a1-4)Gal(b1-4)GlcNAc(b1-3)Gal(b1-4)[Fuc(a1-3)]GlcNAc(b1-3)Gal(b1-4)[Fuc(a1-3)]GlcNAc
# Method in brief: as §1
# [20] = biological target: GlcNAc(b1-3)[GlcNAc(b1-4)][GlcNAc(b1-6)]GlcNAc
# Method in brief: as §1
# [21] = biological target: Man(a1-2)Man(a1-2)Man(a1-6)[Man(a1-3)]Man
# Method in brief: as §1
# [22] = biological target: Neu5Ac(a2-3)Gal(b1-3)GlcNAc(b1-3)Gal(b1-3)GlcNAc
# Method in brief: as §1
# [23] = biological target: Neu5Ac(a2-3)Gal(b1-3)GlcNAc6S
# Method in brief: as §1
# [24] = biological target: Neu5Ac(a2-3)Gal(b1-3)[Neu5Ac(a2-6)]GlcNAc(b1-3)[Fuc(a1-3)[Gal(b1-4)]GlcNAc(b1-6)]Gal(b1-4)Glc
# Method in brief: as §1
# [25] = biological target: Neu5Ac(a2-3)Gal(b1-4)GlcNAc(b1-2)Man
# Method in brief: as §1
# [26] = biological target: Neu5Ac(a2-3)Gal(b1-4)[Fuc(a1-3)]GlcNAc(b1-3)Gal(b1-4)[Fuc(a1-3)]GlcNAc(b1-3)Gal(b1-4)[Fuc(a1-3)]GlcNAc
# Method in brief: as §1
# [27] = biological target: Neu5Ac(a2-3)Gal(b1-4)[Fuc(a1-3)]GlcNAc(b1-3)GalNAc
# Method in brief: as §1
# [28] = biological target: Neu5Ac(a2-6)Gal(b1-4)GlcNAc(b1-3)Gal(b1-4)GlcNAc(b1-3)Gal(b1-4)GlcNAc
# Method in brief: as §1
# [29] = biological target: Neu5Ac(a2-6)Gal(b1-4)GlcNAc(b1-6)GalNAc
# Method in brief: as §1
# [30] = biological target: Neu5Ac(a2-8)Neu5Ac(a2-3)Gal(b1-3)GalNAc(b1-4)[Neu5Ac(a2-8)Neu5Ac(a2-3)]Gal(b1-4)Glc
# Method in brief: as §1
# Neu5Ac(b2-6)GalNAc = biological target: Neu5Ac(b2-6)GalNAc
# Method in brief: as §1
# [31] = biological target: Neu5Ac9Ac(a2-3)Gal(b1-3)GlcNAc
# Method in brief: as §1
binder,measurement,setting,value
B1,glycan array binding signal (z-score),[1],-0.191
same,glycan array binding signal (z-score),[2],0.429
same,glycan array binding signal (z-score),[3],0.202
same,glycan array binding signal (z-score),[4],-0.108
same,glycan array binding signal (z-score),[5],-0.02
same,glycan array binding signal (z-score),[6],4.3
same,glycan array binding signal (z-score),[7],-0.132
same,glycan array binding signal (z-score),[8],-0.32
same,glycan array binding signal (z-score),[9],-0.116
same,glycan array binding signal (z-score),[10],-0.196
same,glycan array binding signal (z-score),[11],0.042
same,glycan array binding signal (z-score),[12],2.97
same,glycan array binding signal (z-score),Gal(a1-3)Gal(b1-4)Glc,-0.261
same,glycan array binding signal (z-score),[13],-0.181
same,glycan array binding signal (z-score),[14],-0.182
same,glycan array binding signal (z-score),[15],0.214
same,glycan array binding signal (z-score),[16],-0.145
same,glycan array binding signal (z-score),[17],-0.266
same,glycan array binding signal (z-score),Gal(b1-4)GlcNAc6P,0.611
same,glycan array binding signal (z-score),Gal(b1-6)Gal,0.048
same,glycan array binding signal (z-score),Gal3S(b1-4)Glc,0.076
same,glycan array binding signal (z-score),[18],2.79
same,glycan array binding signal (z-score),Gal6S(b1-4)GlcNAc6S,2.74
same,glycan array binding signal (z-score),GalNAc(b1-4)Gal(b1-4)Glc,0.667
same,glycan array binding signal (z-score),GalNAc6S(b1-4)GlcNAc,-0.318
same,glycan array binding signal (z-score),[19],10.6
same,glycan array binding signal (z-score),[20],11.2
same,glycan array binding signal (z-score),[21],-0.231
same,glycan array binding signal (z-score),[22],-0.096
same,glycan array binding signal (z-score),[23],-0.301
same,glycan array binding signal (z-score),[24],-0.357
same,glycan array binding signal (z-score),[25],7.89
same,glycan array binding signal (z-score),[26],-0.34
same,glycan array binding signal (z-score),[27],7.1
same,glycan array binding signal (z-score),[28],-0.288
same,glycan array binding signal (z-score),[29],3.4
same,glycan array binding signal (z-score),[30],-0.409
same,glycan array binding signal (z-score),Neu5Ac(b2-6)GalNAc,-0.166
same,glycan array binding signal (z-score),[31],-0.162
